A selection follows.
aSyn 5UTR act: Activators working through SNCA 5'UTR binding (MLPCN). alpha-synuclein 5'UTR reporter, activators screen. 7.1% of 300,000 active. activity score, % (tested at 7.5 µM), hits read low. AID 1814; in the data active means activity score below about -60%
* marks the source's active call; other numbers are inactive results.

SMILES	aSyn 5UTR act
CCN(CC)C(=S)SCC(=O)c1ccc(F)cc1	-133*
CCc1nc(SCc2ccc(OC)cc2)n[nH]1	-82*
COC(=O)c1c(C)[nH]c(C(=O)OCc2ccc(F)cc2)c1C	-189*
Cc1ccccc1CS(=O)(=O)c1ncc(Cl)c(C(=O)Nc2ccc(F)cc2)n1	64
CCCNC(=O)c1cccc(COc2ccccc2OC)c1	-107*
Cc1ccc(-c2nnc(-c3ccccc3)o2)cc1Br	-149*
Cc1ccc(-n2ncc3c(NNC(=O)c4ccco4)ncnc32)cc1Cl	-166*
Cc1c(Cl)cccc1NC(CC(=O)c1ccccc1)C(=O)O (stereo not drawn)	-102*
CN(C)c1ccc(CC(=O)c2nc3ccccc3s2)cc1	-125*
Oc1ccc(Br)cc1C1Nc2ccccc2S1 (stereo not drawn)	-84*
CC(=O)Oc1ccc(C(=O)Nc2ccc(C3(C#N)CCCC3)cc2)cc1	-142*
Fc1cccc(F)c1/C=N/Nc1ccccn1	-230*
CCN1C=CC(=C2C(=O)c3ccccc3C2=O)C=C1	96
S=C(Nc1ccccc1)Nc1ccc(Cl)cc1Cl	-91*
CCNC(=S)N/N=C/c1cc(C)n(-c2ccc(Cl)cc2)c1C	-125*
COc1ccc(CNS(=O)(=O)c2cc3c(cc2C)N(C)CCO3)cc1	-65*
CC(=O)Nc1nc2cc3c(cc2s1)OCO3	-100*
CN(C)c1ccc(/C=N/Nc2cccc(C(=O)O)c2)cc1	77
CC(C)C(=O)Nc1nc(-c2ccc([N+](=O)[O-])cc2)cs1	-74*
C/C(=N/NC(=O)c1ccoc1C)c1cccc(NC(=O)C2CC2)c1	-115*
O=C(N/N=C/c1ccncc1)c1nc2ccccc2c(=O)[nH]1	-66*
COc1ccc(C(=O)Nc2ccccc2C(=O)Nc2cc(C)ccn2)cc1	-107*
Cc1nnc(SCC(=O)Nc2nsc(-c3ccc(C(C)(C)C)cc3)n2)s1	-70*
Cc1ccc(NC(=O)c2cnccn2)cc1	-82*
O=c1nc2sc3ccccc3n2c(=O)n1-c1ccc(Cl)cc1	-189*
SMILES	aSyn 5UTR act
COc1ccc2c(C)cc(SCC(=O)Nc3nsc(-c4ccc(C)cc4)n3)nc2c1	-82*
CCOc1ccc(C2Sc3ccccc3NC3=C2C(=O)OC3)cc1 (stereo not drawn)	-78*
O=C(Nc1ccc(-c2csc(Nc3ccccc3)n2)cc1)c1ccccc1	-87*
COc1ccc2cc(C(=O)/C=C/c3cc(OC)c(OC)c(OC)c3)ccc2c1	-62*
Cc1ccc(N=Nc2c(N)nn(-c3ccccc3)c2N)cc1	-183*
COc1ccc(CCN2CCC(Nc3nc4ccccc4n3Cc3ccc(F)cc3)CC2)cc1	103
CN(c1cccc(NC(=O)c2ccc(C(C)(C)C)cc2)c1)S(C)(=O)=O	-174*
N/C(=N\OC(=O)c1ccc(Cl)cc1Cl)c1cccnc1	-70*
CCSc1ccc(-c2cccc([N+](=O)[O-])c2)nn1	-89*
COc1ccc(N=C2C(=Nc3ccc(OC)cc3)N(c3ccc(N(C)C)cc3)C(=S)N2c2ccc(OC)cc2)cc1	99
NC(=O)c1ccccc1NC(=O)/C=C/c1ccc(Cl)cc1	-110*
COC(=O)c1ccc(-c2ccc(/C=N/NC(=O)Cc3nnc(N)s3)o2)cc1	-67*
COc1ccc2oc3ccc(OC)cc3c(=O)c2c1	-190*
O=C(/C=C/c1ccco1)NC(=S)Nc1ccccn1	-127*
COc1cccc(N2CCN(C(=O)c3ccc(CS(=O)c4ccc(Cl)cc4)o3)CC2)c1 (stereo not drawn)	107
O=c1oc2ccc(Cl)cc2nc1/C=C(\O)c1cccs1	-108*
CC(C)NC(=S)N/N=C/c1c[nH]c2ccccc12	-124*
N#C/C(=C/c1ccc(N2CCCCC2)o1)C(=O)Nc1ccc2ccccc2c1	-110*
Cc1ccc(C(=O)N2CCc3ccccc32)o1	-94*
COc1cc(C(=O)Nc2nc3ccccc3[nH]2)cc(OC)c1OC	-76*
Cc1oc(-c2ccc3ccccc3c2)nc1CN(C)C(C)c1ccncn1 (stereo not drawn)	-80*
COc1ccccc1C(=O)NC(=O)Nc1cccc(Cl)c1	-129*
C[C@H]1Oc2ccccc2C(=O)C1C(=O)c1ccccc1 (stereo partly drawn)	-100*
O=C(Nc1cccc(O)c1)c1ccc(NC(=O)c2cccs2)cc1	-68*
NC(=S)Nc1cccc2cc3ccccc3cc12	-101*
SMILES	aSyn 5UTR act
Cc1ccnc(NC(=O)CCC(=O)c2cccs2)c1	84
Cc1nc(-c2ccc(NC(=O)c3ccccc3Br)cc2)cs1	-161*
Cc1cc(C(=O)CSc2ncccn2)c(C)n1Cc1ccco1	-69*
CN1CCc2c(sc(/N=C/c3c[nH]c4ccccc34)c2C#N)C1	-68*
N#CC1=C(SCC(=O)Nc2ccccc2)NC(=O)CC1c1ccc(O)cc1 (stereo not drawn)	-128*
CC(C)Oc1cc(O)c2c(=O)c(-c3ccc(O)cc3)coc2c1	-138*
Cn1ccnc1SCC(=O)N1CCc2ccccc21	-69*
CCc1nccn1CCC(=O)N1CCCC(N2CCN(c3cccc(Cl)c3)CC2)C1 (stereo not drawn)	-67*
COc1cc(OC)c(NC2=CC(=O)C(=O)c3ccccc32)cc1Cl	107
N/C(=N\OC(=O)c1ccccc1Cl)c1ccncc1	-107*
C=CCNC(=O)c1ccc2nc(Cc3ccc(OC)cc3)oc2c1	-139*
COc1ccc(CCNc2nc3ccccc3n3nnnc23)cc1OC	-106*
CSc1ccccc1OCc1cc(C(=O)N(C)CC2COCCO2)no1 (stereo not drawn)	-83*
O=C(Nc1ccc(F)cc1)Nc1nnc(-c2ccco2)s1	-100*
O=c1sc2ccccc2n1CCOc1ccccc1	-133*

Screening data from PubChem.
